Results: the supplement of paper PMC11417369
The full ranking holds about 25,000 sequences; the median of “ln(normalized median fluorescence intensity)” is about 9.7, and the highest 2% start at about 11. What follows is part of a selection rich in the highest values, with near analogues and random picks from the rest.

What follows are sequences tested on PfAP2-HC AP2 domain (GST-tagged) (assay: gcPBM binding intensity (ln(normalized median fluorescence intensity)); higher = stronger DNA binding).
Method in brief: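 Probes on an Agilent 4 × 180k array were primer-extended, double-stranded and 36 bp long, taken from intergenic genomic regions, with negative controls added. GST-tagged P. falciparum DNA-binding domains from E. coli, about 25 μg on average, were applied to the array for 1 h in 1× PBS containing 1% milk, 0.2 mg/ml BSA, 0.5% salmon testes DNA and 0.03% Triton X-100. Binding intensity, obtained after Alexa488 anti-GST antibody detection and a 488 nm scan, is the highest Masliner-normalised natural-log median intensity across replicate spots of either probe orientation.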

| Sequence | gcPBM binding intensity (ln) |
| --- | --- |
| TTAAACAATTTAGACATACACACAAAAATAATATTA [CACACA_site385] | 9.87 |
| AAAAAAAACAGACACACACACAAATACATACACAAA [CACACA_site705] | 10.5 |
| AAGAAATATTTATACACACACACAAACATATATATA [CACACA_site1912] | 10.5 |
| GAAAGAATAAAATTTACACACATATATAAATACATA [CACACA_site5273] | 9.87 |
| AAAGCACGCAAGAATACACACAAATATTATAAAAAA [CACACA_site6206] | 10.1 |
| GTTACACCAACAAACACACACACACCCACCCACAAA [CACACA_site2427] | 10.6 |
| CATATACATAGACACACACACACATAAATAAATATA [CACACA_site6749] | 10.4 |
| CTTATCAAAAAAAAAGCATGCCACAGGCAAAAGGTA [TGCATGCA_site574] | 9.71 |
| AACACATACAGACACACACACAAAAAAAAAAAAAAA [CACACA_site6322] | 10.9 |
| ATATATCCAAATAGATTACATATATATATATAGATA [TGCATGCA_negctrl_site277] | 9.5 |
| ATAAAACAAAGACACACACACATACACAAAAAAAAA [CACACA_site7752] | 10.5 |
| TATATATAGAAACACACACACACATATATATATATT [CACACA_site2539] | 11.3 |
| TATATATATATAATTACACACAATGTTCTATATATA [CACACA_site3235] | 9.8 |
| AAAAAAAAAAAGCACACACACATATGCGTATATATA [CACACA_site954] | 10.9 |
| ACTTACCCATTTATTACACACATAAAGGAAAATTTT [CACACA_site4873] | 9.88 |
| TACAGATACGGACACACACACACACCCAGACAAAAA [CACACA_site4432] | 11 |
| CCCCCCCACGGACACACACACATACATACCACATAT [CACACA_site5303] | 11.3 |
| AATGTACACGCACCCACACACAAACAAATATAAATA [CACACA_site7319] | 11.6 |
| TTTTGTTGTATGATAATTCTTTTATCAATATGTCTT [TGCATGCA_negctrl_site567] | 9.63 |

| Sequence | gcPBM binding intensity (ln) |
| --- | --- |
| TGTACATATATATAATATATATATCATCATATTTTC [CACACA_negctrl_site1750] | 9.69 |
| TATATATATATATATACACACACACTAATAAAAAAA [CACACA_site8426] | 11 |
| AGGATATGCGGACACACACACATATATATATATATA [CACACA_site5247] | 11 |
| TATAAATAAAGACACACACACATATAAATAAATATA [CACACA_site7155] | 10.5 |
| ATATTATATATATACACACACACATGCATGCACATA [CACACA_site7917] | 10.3 |
| TAATAATCCACAAGCACACACACACCCATATATATA [CACACA_site1267] | 10.8 |
| AAATTATTTCCGTGTACACATAAATATATATTTTAT [CACACA_site5121] | 9.89 |
| AAAATATATTAAGGCACACACATACATATATATATA [CACACA_site3723] | 10.7 |
| TTCTAATATATGCATACACACAAATGTGAATATACA [CACACA_site2142] | 9.83 |
| TACATACATACATACACACACACATATATATACATA [CACACA_site853] | 11 |
| GAAATAAATATATATGCATGTACTTTAATATTATTA [TGCATGCA_site904] | 9.66 |
| GGACAACAAACAAACACACACAAAAAAAAAATAAAA [CACACA_site3791] | 11 |
| TCCTTATTTATATAATGTACTTTTTTTTTTCATTTT [XGTACX_site4275] | 9.64 |
| ATATGTACATATCTCATGCACTTAACAAAAAAAAAG [GTGCAC_site9898] | 9.56 |
| TTTTTTTCTTTATTAGCACACATAATATTATATATG [CACACA_site8841] | 9.79 |
| TATACACATAGACACACACACATACACGCACATACA [CACACA_site6908] | 10.7 |
| AGATAGCTATTAAAAAGTACAAAAAAATATATATAT [XGTACX_site6289] | 9.71 |
| ATAATATATACGTGTGTGCACATGACAAAAGCATAT | 10.6 |
| CAAAATTAATAAGTCACACACACATATATAATATAT [CACACA_site798] | 11 |

| Sequence | gcPBM binding intensity (ln) |
| --- | --- |
| TGATCAGATAGACACACACACAAAAAAAAAAAAAAA [CACACA_site7805] | 10.1 |
| CTAATCGTGCACAACTGTACATTTGTCAAGGGCAAT [XGTACX_site8662] | 9.62 |
| ATACAATAATATAAATGTACAAATTATATCTTAATT [XGTACX_site6004] | 9.62 |
| AAAAAGAAAAAACTTACACACATATATACCCCCATG [CACACA_site4463] | 10.2 |
| CATACATACAAACACACACACACACCGATATATATA [CACACA_site8952] | 10.7 |
| TACATGAATATATAAAGAAAAAAAAAAAAACACACA [XGTACX_negctrl_site350] | 9.79 |
| AAAAAAAACGCACATACACACACACCCATATATATA [CACACA_site9118] | 10.4 |
| CAATATAAAAGACACACACACAAACATATATTTATA [CACACA_site7697] | 11.3 |
| TTGTGTACATATTAAGTGCATATATATATATATATA | 10.4 |
| TACACAAACAGACACACACACACACGCGCACAAAAA [CACACA_site7192] | 11 |
| TATAGATACAGATACACACACACACCGACATATATA [CACACA_site5832] | 10.7 |
| TATAAACACCCATATAAACACACATATAAACCAACA [CACACA_site8790] | 10 |
| GTATAATAGAAACACACACACACACCCAAAAAAAAA [CACACA_site2010] | 10.7 |
| TGAACACACGAGCACACACACACATCTATATTTATA [CACACA_site6607] | 11.1 |
| ATAAAGAAACATATATGTACTTATATATATATATAT [XGTACX_site5625] | 9.69 |
| ACGGACTTAAAATACACACACACCAAAAAAAAAAAA [CACACA_site7304] | 10.2 |
| CACAAACAAAGACACACACACACACGCACAAAAATG [CACACA_site7193] | 10.7 |
| TGTTTCTAAGAATTTACACACAAAATATTTCTACAT [CACACA_site7846] | 9.9 |
| AATAAATTGAAACACACACACACATATATATATATA [CACACA_site848] | 11.2 |
